The target in assay [1] is Cytochrome P450 2D6 (Homo sapiens) (UniProt P10635). Description: Cytochrome P450 family 2 subfamily D member 6 (CYP2D6) small molecule antagonists: luciferase biochemical (cell-free) qHTS assay (AID 1645840). The essentials:
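P450-Glo luminescent screen: recombinant CYP2D6 enzyme–proluciferin substrate mix preincubated with compound 10 min at room temperature, then NADPH regeneration added for 1 h at room temperature. Detection reagent added for 20 min; luciferin light read as relative luminescence units.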
On the technique in general: In qHTS, concentration-response curves come from the screen itself.

Assay [2] has as its target Cytochrome P450 2C9 (Homo sapiens) (UniProt P11712). Nature of the assay: Cytochrome P450 family 2 subfamily C member 9 (CYP2C9) small molecule antagonists: luciferase biochemical (cell-free) qHTS assay (AID 1645842). The essentials: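 Luminescence, after 20 min with luciferin detection reagent, reflected CYP2C9 turnover during a 1 h NADPH-driven reaction at 37C. Enzyme-substrate mix contained 0.4% bovine serum albumin and was preincubated with compound 10 min at room temperature.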

Results filed as inconclusive are left out. A number with no mark means an inactive call. Calls of active or inactive are those of the source. Calls come from the whole dose curve; as a rule, active = well fitted curve in the direction sought with a large enough effect in the repeat runs; inconclusive = weak or mixed curves; inactive = no such curve, though single readings can be large; an effect the other way counts as inactive or inconclusive.
Note: nearly all actives have a fitted effect of over 55% in size.
Potency is the fitted concentration of half-maximal effect.

Cytochrome P450 2C9 (Homo sapiens), sequence (P11712 whole entry, looked up): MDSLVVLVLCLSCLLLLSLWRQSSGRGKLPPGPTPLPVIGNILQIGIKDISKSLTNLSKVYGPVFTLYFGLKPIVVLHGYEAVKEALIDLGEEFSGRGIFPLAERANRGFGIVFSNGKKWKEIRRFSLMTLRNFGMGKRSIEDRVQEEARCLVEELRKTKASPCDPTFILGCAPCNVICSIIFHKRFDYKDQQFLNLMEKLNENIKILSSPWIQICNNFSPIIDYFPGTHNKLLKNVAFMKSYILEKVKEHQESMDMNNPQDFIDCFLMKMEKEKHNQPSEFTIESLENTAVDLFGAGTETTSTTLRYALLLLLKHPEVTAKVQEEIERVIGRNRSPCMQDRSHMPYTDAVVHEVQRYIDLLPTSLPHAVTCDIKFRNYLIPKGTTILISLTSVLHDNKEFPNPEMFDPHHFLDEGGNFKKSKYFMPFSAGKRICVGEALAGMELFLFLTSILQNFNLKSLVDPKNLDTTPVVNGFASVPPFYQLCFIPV
Cytochrome P450 2D6 (Homo sapiens), sequence (P10635 whole entry, looked up): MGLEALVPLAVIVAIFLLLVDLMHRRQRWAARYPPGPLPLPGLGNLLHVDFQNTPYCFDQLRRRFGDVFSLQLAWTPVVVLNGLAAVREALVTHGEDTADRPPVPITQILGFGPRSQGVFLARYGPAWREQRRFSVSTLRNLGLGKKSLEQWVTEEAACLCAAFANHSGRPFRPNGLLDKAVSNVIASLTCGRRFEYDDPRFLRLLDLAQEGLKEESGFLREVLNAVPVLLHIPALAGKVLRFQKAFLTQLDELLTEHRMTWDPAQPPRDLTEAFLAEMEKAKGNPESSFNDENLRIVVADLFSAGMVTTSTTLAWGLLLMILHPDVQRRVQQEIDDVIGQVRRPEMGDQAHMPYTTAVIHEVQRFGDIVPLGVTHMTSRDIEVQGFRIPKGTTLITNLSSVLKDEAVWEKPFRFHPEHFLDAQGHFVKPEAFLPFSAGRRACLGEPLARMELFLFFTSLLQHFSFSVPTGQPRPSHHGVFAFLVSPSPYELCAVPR

As for `CNS(=O)(=O)c1ccc(Cc2c(-c3cccc(-c4ccccc4)c3)[nH]n(-c3nc(C(=O)O)cs3)c2=O)cc1`, the Potency in assay [1] was 26.8 µM (active); in assay [2], 21.3 µM (active).

On to `Cc1ccc(NC(=O)CSc2nc3ccccc3c3nc(CCn4cncc4C)nn23)cc1F`, for which the Potency was 3.79 µM (active) in assay [1] and 0.536 µM (active) in assay [2].

`Cc1ccc([S+](=O)([O-])NC2(c3ccccc3)CCCCC2)cc1`: in assay [1], the Potency result is “inactive”. Also, the Potency in assay [2] is 2.68 µM (active).

`Cc1cccc(Cn2c(SCc3ccc(C(=O)N4CCC(C)CC4)cc3)nc3ccncc32)c1`: the Potency in assay [1] and in assay [2] was 4.77 µM (active) in each case.

For the compound `Cc1ccc([S+](=O)([O-])NC2CCC(C)(C)CC2)cc1`, the Potency result in assay [1] was “inactive”. In addition, the Potency in assay [2] was 2.13 µM (active).

Take `COc1ccc(CC2c3cc(OC)c(OC)cc3CCN2CCC(=O)OCCCCCOC(=O)CCN2CCc3cc(OC)c(OC)cc3C2Cc2ccc(OC)c(OC)c2)cc1OC` (stereo not given): the Potency result in assay [1] was “inactive”. The Potency in assay [2] was 21.3 µM (active).

On to `CC1=C(C(=O)Nc2cccc(CN)c2)C(c2ccccc2Cl)N=C(Nc2nc3ccccc3o2)N1` (stereo not given), for which the values for the Potency in assay [1] and in assay [2] were 3.38 µM (active) and 5.35 µM (active), respectively.

Turning to `COc1ccc(C(C#N)C(C)C)cc1OC` (stereo not given), the Potency entry in assay [1] and in assay [2] was “inactive” throughout.

With `CC(C)c1ccc(-n2ncc3c(=O)n(CC(=O)Nc4cc(F)ccc4Cl)cnc32)cc1`, in assay [1], the Potency entry was “inactive”. For the same compound, the Potency in assay [2] was 3.79 µM (active).

As for `Cc1ccc(NC(=O)Cn2c(=O)n(CCC(=O)NCc3ccc4c(c3)OCO4)c(=O)c3sccc32)c(C)c1`, the figures for the Potency in assay [1] and in assay [2] were 1.69 µM (active) and 2.13 µM (active), respectively.

With `COc1ccc(Cn2c(CCC(=O)Nc3cccc(OC)c3)nc3cccnc32)cc1`, the Potency in assay [1] was 2.68 µM (active); in assay [2], 4.77 µM (active).

For `CCCCCCCCCCCCCCCCNc1ccc(C(=O)O)cc1`, the Potency entry in assay [1] and in assay [2] was “inactive” in each case.

Turning to `Cc1ccc(S(=O)(=O)N2CCc3cc(C(=O)Nc4ccc(C(F)(F)F)cc4)ccc32)cc1`, the Potency entry in assay [1] was “inactive”. For the same compound, the Potency in assay [2] is 1.51 µM (active).

`CCCCCCCCCCCCCCCC(=O)OC[C@H](O)[C@H]1OC(=O)C(=O)C1O` (stereo not given in full): the Potency result in assay [1] is “inactive”. Also, in assay [2], the Potency was 26.8 µM (active).

On to `CC1=C(C(=O)Nc2nnc(C)s2)C(c2ccccc2Cl)N=C(Nc2nc3ccccc3o2)N1` (stereo not given), for which the Potency entry in assay [1] was “inactive”. Also, the Potency in assay [2] was 9.52 µM (active).

In the case of `COc1ccc(C(=O)Nc2nc3ccccc3n2CCOc2ccc(Cl)cc2)cc1`, the Potency entry in assay [1] was “inactive”. Also, the Potency in assay [2] was 26.8 µM (active).

Consider `CCOc1ccc(-c2nonc2NC(=O)c2oc3c(C)c(C)ccc3c2C)cc1OCC`, for which the Potency result in assay [1] was “inactive”. In addition, the Potency in assay [2] was 0.379 µM (active).

With `COc1ccc(Cn2c(CCC(=O)Nc3ccc(C)c(C)c3)nc3cccnc32)cc1`, in assay [1], the Potency entry is “inactive”. Also, the Potency in assay [2] is 7.56 µM (active).

In the case of `O=C(Cn1c(=O)n(-c2ccc(Cl)cc2)c(=O)c2oc3ccccc3c21)Nc1ccccc1`, the Potency in assay [1] was 0.849 µM (active); in assay [2], 4.77 µM (active).

Turning to `COc1cccc(C(=O)NC(c2ccc(Cl)cc2)c2cc(Cl)c3cccnc3c2O)c1` (stereo not given), the Potency entry in assay [1] is “inactive”. In assay [2], the Potency is 23.9 µM (active).

`COc1ccc(Cn2ccnc2SCC(=O)Nc2nc3ccccc3s2)cc1`: the Potency was 9.52 µM (active) in assay [1] and 2.39 µM (active) in assay [2].

For `N#Cc1ccccc1Cn1nnc2c(=O)[nH]c(C3CCCN(S(=O)(=O)c4ccc(F)cc4)C3)nc21` (stereo not given), the Potency is 0.849 µM (active) in assay [1] and 1.69 µM (active) in assay [2].

As to `COc1ccc(-c2nc(SCC(=O)Nc3ccc4c(c3)OCO4)c(-c3ccccc3)[nH]2)cc1`, the Potency in assay [1] was 6.01 µM (active); in assay [2], 1.2 µM (active).

On to `CC1(C#N)CCN(c2c(C(=O)N3CCN(C(=O)N4CCCC4)CC3)cnc3c(F)cc(F)cc23)CC1`, for which the Potency entry in assay [1] is “inactive”. Also, the Potency in assay [2] is 12 µM (active).

As to `Cc1ccc(NC(=O)Cn2cc(C(=O)c3ccco3)c3ccccc32)c(C)c1`, the Potency is 6.74 µM (active) in assay [1] and 0.849 µM (active) in assay [2].

As to `N#C/C(=C/c1ccccc1Cl)c1nc2ccccc2c(=O)[nH]1`, the Potency entry in assay [1] was “inactive”. For the same compound, the Potency in assay [2] is 3.38 µM (active).

As to `COCCCNC(=O)C(=O)Nc1c2c(nn1-c1cccc(Cl)c1)CSC2`, the Potency entry in assay [1] was “inactive”. Also, the Potency in assay [2] was 8.49 µM (active).

`COc1ccc(Cn2c(SCc3ccc(C(=O)NC4CCCC4)cc3)nc3ccncc32)cc1`: the Potency was 6.01 µM (active) in assay [1] and 0.674 µM (active) in assay [2].

Turning to `COc1ccc(NC(=O)CSc2oc(-c3cccs3)nc2S(=O)(=O)c2ccc(Br)cc2)c(OC)c1`, the Potency entry in assay [1] was “inactive”. In addition, in assay [2], the Potency is 0.477 µM (active).

For the compound `Cc1ccc(Nc2nc3ccccc3c3nnc(C)n23)c(C)c1`, the Potency result in assay [1] is “inactive”. For the same compound, the Potency in assay [2] is 5.35 µM (active).

For the compound `Cc1ccc(CSC2=Nc3ccccc3C3=NC(CC(=O)NCc4cccs4)C(=O)N23)cc1` (stereo not given), the results for the Potency in assay [1] and in assay [2] were 6.74 µM (active) and 0.379 µM (active), respectively.

In the case of `Cc1ccc(S(=O)(=O)NC2CCC(C(C)(C)C)CC2)cc1` (stereo not given), in assay [1], the Potency entry was “inactive”. In assay [2], the Potency is 2.68 µM (active).

In the case of `Cc1ccc(C)c(Nc2nc3nonc3nc2Nc2cccc(C)c2C)c1`, in assay [1], the Potency is 10.7 µM (active). Further, in assay [2], the Potency result was “inactive”.

As for `CCN1CCN(CCCNC(=O)c2cc3c(s2)-c2c(C)cccc2OC3)CC1`, the Potency in assay [1] is 10.7 µM (active). Moreover, in assay [2], the Potency entry was “inactive”.

With `CCOC(=O)c1ccc(NC(=O)c2cc(=O)c3ccc(C)c(C)c3o2)cc1`, the Potency entry in assay [1] and in assay [2] was “inactive” throughout.

(Values after PubChem BioAssay (NCATS).)
